The values below come from PubChem BioAssay (Tox21).

A number with no mark means an inactive call. The source made the active and inactive calls. Unless noted, calls come from the whole dose curve; as a rule, active = well fitted curve in the direction sought with a large enough effect in the repeat runs; inconclusive = weak or mixed curves; inactive = no such curve, though single readings can be large; an effect the other way counts as inactive or inconclusive.

Experiment [1] is described as follows: qHTS assay for small molecule agonists of the p53 signaling pathway (AID 651631; calls by dose curve; note: nearly all actives have a fitted effect of over 15% in size). The note with it: HCT-116 p53RE-bla reporter, beta-lactamase FRET ratio, 16 h; series mostly up to 73.3 µM. The procedure, abridged: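 HCT-116 cells carrying a stable p53 response element–beta-lactamase reporter were plated, rested 5 h at 37 °C, then exposed to compound in DMSO for 16 h at 37 °C; reporter activity was read as FRET substrate fluorescence after 2 h at room temperature.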

A short description of experiment [2]: qHTS assay for small molecules that induce genotoxicity in human embryonic kidney cells expressing luciferase-tagged ATAD5 (AID 651632). Note: nearly all actives have a fitted effect of over 15% in size. The note with it: HEK293T ATAD5-luciferase induction, 16 h; series mostly up to 83.3 µM. A digest of the protocol:
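Increased luciferase signal from ATAD5-tagged reporter cells indicates DNA-damage-driven ATAD5 induction. HEK293T cells are treated for 16 hr at 37C before detection with Amplite.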
(In general: In qHTS, concentration-response curves come from the screen itself.)

A short description of experiment [3]: qHTS assay for small molecule agonists of the p53 signaling pathway - cell viability (AID 651633; calls by dose curve; note: nearly all actives have a fitted effect of over 30% in size). The note with it: p53RE-bla HCT-116 viability, ATP luminescence, 16 h; series mostly up to 83.3 µM. The procedure, abridged:
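p53RE-bla cells were treated with compound for 16 hours at 37 C. Cytotoxicity was then measured as CellTiter-Glo luminescence after 30 min at room temperature.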

Experiment [4] can be described thus: qHTS assay for small molecules that induce genotoxicity in human embryonic kidney cells expressing luciferase-tagged ATAD5 - cell viability (AID 651634; calls by dose curve; note: nearly all actives have a fitted effect of over 25% in size). The note with it: HEK293T ATAD5-luc cells viability, CellTiter-Fluor, 15.5 h; series mostly up to 83.3 µM. The procedure, abridged: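 Cytotoxicity counterscreen in HEK293T cells bearing an ATAD5-luciferase reporter: live-cell protease activity measured by CellTiter-Fluor fluorescence after 15.5 hr compound exposure.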

Experiment [5] in a line: qHTS assay for small molecule disruptors of the mitochondrial membrane potential - cell viability (AID 720634; calls by dose curve;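 note: human HepG2 liver cancer cells; nearly all actives have a fitted effect of over 20% in size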). The following applies: HepG2 viability, ATP luminescence (CellTiter-Glo), 1 h; series mostly up to 83.2 µM. The procedure, abridged: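 After overnight attachment at 37 C, HepG2 cells received compound or DMSO vehicle for 1 hr. Viability is then taken from ATP-driven luminescence following a 30 min room-temperature CellTiter-Glo step.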

The nature of experiment [6]: qHTS assay for small molecule disruptors of the mitochondrial membrane potential (AID 720635). Note: potency is the fitted concentration of half-maximal effect. The note with it: HepG2 mitochondrial membrane potential, Mito-MPS dye ratio; series mostly up to 83.2 µM. The procedure, abridged: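 HepG2 cells exposed to compound 1 hr at 37C, then Mito-MPS dye 30 min. Ratio read of aggregate (540/590 nm) versus monomer (490/535 nm) fluorescence.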

A short description of experiment [7]: qHTS assay to test for compound auto fluorescence at 590 nm (red) in HepG2 cells (AID 720674). The note with it: HepG2 autofluorescence, red 540/590 nm, 1 h; series mostly up to 91.3 µM. A digest of the protocol:
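HepG2 cells, 2,000 per well in MEM with 10% FBS, attached overnight at 37 C, then got 23 nL compound or DMSO. After 1 hr at 37 C, 5% CO2, red fluorescence was read at 540/590 nm against Rose Bengal sodium as reference.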

Experiment [8] is described as follows: qHTS assay to test for compound auto fluorescence at 535 nm (green) in HepG2 cells (AID 720675). The note with it: green autofluorescence 485/535 nm, 1 h; series mostly up to 91.3 µM.
Experiment [9] can be described thus: qHTS assay to test for compound auto fluorescence at 460 nm (blue) in HEK293 cells (AID 720678). The note with it: blue autofluorescence 405/460 nm; series mostly up to 91.3 µM. The procedure, abridged: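 Blue-channel (Ex/Em 405/460 nm) intensity measured in HEK293 cultures after overnight compound exposure at 37C; signal expressed relative to triamterene. Cells plated 2,000 per well in 10% dialyzed FBS medium and allowed 4-5 hr to attach.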

Experiment [10] can be described thus: qHTS assay to test for compound auto fluorescence at 590 nm (red) in HEK293 cells (AID 720679). The note with it: red autofluorescence 540/590 nm; series mostly up to 91.3 µM. A digest of the protocol:
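Red-channel autofluorescence (Ex/Em 540/590 nm; Rose Bengal sodium reference) was measured after overnight 37C, 5% CO2 exposure of attached HEK293 cells, 2,000 per well in medium with 10% dialyzed FBS.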

Experiment [11] can be described thus: qHTS assay to test for compound auto fluorescence at 535 nm (green) in HEK293 cells (AID 720680). The note with it: green autofluorescence 485/535 nm; series mostly up to 91.3 µM.
Experiment [12] in a line: qHTS assay to test for compound auto fluorescence at 460 nm (blue) in HEK293 cell free culture (AID 720681). The note with it: cell-free medium, autofluorescence 405/460 nm (blue); series mostly up to 91.3 µM. A digest of the protocol:
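Compounds were added to cell-free DMEM with 10% FBS and fluorescence read directly. The blue channel used 405 nm excitation and 460 nm emission, with triamterene as the reference fluorophore.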

A short description of experiment [13]: qHTS assay to test for compound auto fluorescence at 535 nm (green) in HEK293 cell free culture (AID 720682). The following applies: cell-free medium, green autofluorescence 485/535 nm, hits give high values; series mostly up to 91.3 µM. The procedure, abridged:
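Read-out: 485/535 nm fluorescence intensity, calibrated against fluorescein. Medium only (DMEM + 10% FBS, no cells); test compound or DMSO vehicle added by pintool before plate reading.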

A short description of experiment [14]: qHTS assay to test for compound auto fluorescence at 590 nm (red) in HEK293 cell free culture (AID 720683). The note with it: cell-free medium autofluorescence, Ex540/Em590 red; series mostly up to 91.3 µM. The procedure, abridged:
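Cell-free wells of DMEM with 10% FBS received compound, and intrinsic fluorescence was read at excitation/emission 540/590 nm. Values expressed as equivalence to Rose Bengal sodium.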

Experiment [15] in a line: qHTS assay to test for compound auto fluorescence at 590 nm (red) in HepG2 cell free culture (AID 720684). The note with it: cell-free medium autofluorescence, red 540/590 nm; series mostly up to 91.3 µM. The procedure, abridged: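 Compound was pinned into wells holding MEM with 10% FBS and no cells, and red fluorescence was read at Ex/Em 540/590 nm. Signal is expressed as auto fluorescence equivalency relative to Rose Bengal sodium.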

Experiment [16] is described as follows: qHTS assay to test for compound auto fluorescence at 460 nm (blue) in HepG2 cell free culture (AID 720685). The following applies: Cell-free culture medium, blue autofluorescence 405/460 nm; series mostly up to 91.3 µM. The procedure, abridged: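 Compound (23 nL) or DMSO pinned into cell-free MEM with 10% FBS; blue fluorescence read at 405/460 nm excitation/emission, expressed as auto-fluorescence equivalency to triamterene.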

Experiment [17] can be described thus: qHTS assay to test for compound auto fluorescence at 535 nm (green) in HepG2 cell free culture (AID 720686). The note with it: Cell-free medium, green autofluorescence 485/535 nm; series mostly up to 91.3 µM.
Experiment [18] is described as follows: qHTS assay to test for compound auto fluorescence at 460 nm (blue) in HepG2 cells (AID 720687). The note with it: autofluorescence 405/460 nm, 1 h; series mostly up to 91.3 µM. The procedure, abridged:
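HepG2 cells in MEM with 10% FBS, attached overnight at 37 C, were exposed to compound or DMSO for 1 hr at 37 C, 5% CO2. Blue fluorescence was read at 405/460 nm, with triamterene as reference fluorophore.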

In experiment [19] the target is Glucocorticoid receptor (Homo sapiens) (UniProt P04150). As to the kind of experiment: qHTS assay to identify small molecule agonists of the glucocorticoid receptor (GR) signaling pathway (AID 720691; active = well fitted activation curve with a large enough effect in the signal ratio in the repeat runs, not every such curve was filed as active; inconclusive = weak or mixed curves, or effect the other way; inactive = no such curve, though single readings can be large or run the other way; the % refers to the signal ratio; note: potency is the fitted concentration of half-maximal effect). The note with it: GR-bla HeLa, beta-lactamase reporter ratio, 18 h; series mostly up to 62.4 µM. The procedure, abridged: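 Agonist mode in a HeLa line carrying a GRE-controlled beta-lactamase reporter. Compounds act for 18 h at 37 C before a 2 h room-temperature FRET substrate step and fluorescence reading.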

For experiment [20] the target is unchanged. As to the kind of experiment: qHTS assay to identify small molecule antagonists of the glucocorticoid receptor (GR) signaling pathway (AID 720692; active = well fitted inhibition curve with a large enough effect in the signal ratio in the repeat runs, not every such curve was filed as active; inconclusive = weak or mixed curves, or effect the other way; inactive = no such curve, though single readings can be large or run the other way; the % refers to the signal ratio). The following applies: GR-bla HeLa, beta-lactamase FRET ratio, dexamethasone-stimulated, 18 h; series mostly up to 58.5 µM. A digest of the protocol:
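Cells plated, rested 4 h at 37 C/5% CO2; compounds in DMSO pin-transferred; dexamethasone added to 5 nM final; 18 h at 37 C; B/G FRET substrate added, 2 h room temperature; fluorescence measured.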

Sequence of Glucocorticoid receptor (Homo sapiens) (P04150 whole entry, looked up): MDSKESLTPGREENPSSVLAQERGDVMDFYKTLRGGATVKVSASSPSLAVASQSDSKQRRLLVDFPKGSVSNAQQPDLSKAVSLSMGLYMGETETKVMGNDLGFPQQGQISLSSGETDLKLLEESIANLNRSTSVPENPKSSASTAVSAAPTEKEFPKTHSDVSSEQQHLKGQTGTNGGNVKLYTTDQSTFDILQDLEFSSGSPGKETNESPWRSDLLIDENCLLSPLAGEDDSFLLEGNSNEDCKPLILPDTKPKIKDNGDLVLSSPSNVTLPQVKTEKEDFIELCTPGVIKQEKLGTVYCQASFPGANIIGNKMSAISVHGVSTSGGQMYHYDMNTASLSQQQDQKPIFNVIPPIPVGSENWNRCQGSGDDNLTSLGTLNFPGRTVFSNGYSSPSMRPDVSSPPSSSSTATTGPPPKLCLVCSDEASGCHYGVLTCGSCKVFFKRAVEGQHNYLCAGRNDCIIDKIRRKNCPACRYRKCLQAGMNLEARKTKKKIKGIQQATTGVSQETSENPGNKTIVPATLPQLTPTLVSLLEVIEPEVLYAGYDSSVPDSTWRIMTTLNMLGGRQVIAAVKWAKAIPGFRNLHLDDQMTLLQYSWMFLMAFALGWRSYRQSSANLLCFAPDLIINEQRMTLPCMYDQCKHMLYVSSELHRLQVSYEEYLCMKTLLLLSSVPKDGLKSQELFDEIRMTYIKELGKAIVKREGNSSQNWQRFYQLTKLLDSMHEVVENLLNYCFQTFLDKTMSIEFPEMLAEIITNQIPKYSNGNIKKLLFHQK

Regarding `O=C(O)c1cccc(Oc2ccccc2)c1`, the Potency entry in [1], in [2], in experiment [3], in [4], in [6] and in experiment [9] was “inactive” throughout. Further, the Potency result in [12], in experiment [16], in experiment [18], in experiment [19] and in experiment [20] was “inactive” throughout. Further, the call in [5], in experiment [7], in experiment [8], in [10], in experiment [11] and in experiment [13] was inactive. The call in experiment [14], in experiment [15] and in [17] was inactive.
Consider `BrC(Br)C(Br)Br`, for which the Potency result in experiment [1], in [2], in experiment [3], in experiment [4], in [6] and in [9] was “inactive” throughout. The Potency result in experiment [12], in experiment [16], in experiment [18], in experiment [19] and in [20] was “inactive” each time. Besides, the compound was classed as inactive in experiment [5], in experiment [7], in experiment [8], in experiment [10], in [11] and in [13]. Further, the compound was classed as inactive in experiment [14], in experiment [15] and in [17].
For the compound `O=c1[nH]c2cc(C(F)(F)F)c(N3CCOCC3)cc2n(CP(=O)(O)O)c1=O`, the Potency entry in experiment [1], in [2], in experiment [3], in experiment [4], in [6] and in experiment [9] was “inactive” throughout. The Potency result in [12], in experiment [16], in experiment [18], in [19] and in [20] was “inactive” each time. For the same compound, the call in experiment [5], in experiment [7], in experiment [10], in [11], in [13] and in experiment [14] was inactive. The result in experiment [15] and in [17] was inactive.
Regarding `Nc1c(Cl)cc(Cl)cc1[N+](=O)[O-]`, the Potency entry in [1], in experiment [2], in experiment [3], in experiment [4], in [9] and in experiment [12] was “inactive” each time. Further, the Potency result in experiment [16] and in experiment [18] was “inactive” each time. The result in [5], in [7], in experiment [10], in [11], in experiment [13] and in experiment [14] was inactive. The call in experiment [15] and in [17] was inactive.
`CC(=O)OCC(=O)[C@@]1(OC(C)=O)[C@@H](C)C[C@H]2[C@@H]3C[C@H](F)C4=CC(=O)C=C[C@]4(C)[C@@]3(F)[C@@H](O)C[C@@]21C`: the Potency entry in experiment [1], in experiment [2], in experiment [3], in experiment [4], in experiment [9] and in [12] was “inactive” each time. The Potency result in experiment [16] and in experiment [18] was “inactive” each time. The compound was called inactive in experiment [5], in experiment [7], in [8], in experiment [10], in experiment [11] and in experiment [13]. Further, the compound was classed as inactive in experiment [14], in experiment [15] and in experiment [17]. The Potency in [19] was 37.9 nM [inconclusive] (active).
As to `O=[N+]([O-])c1ccc2ncccc2c1`, the Potency result in experiment [1], in [2], in experiment [3], in experiment [4], in experiment [9] and in [12] was “inactive” in each case. For the same compound, the Potency entry in experiment [16], in experiment [18] and in experiment [19] was “inactive” each time. The call in experiment [5], in experiment [7], in experiment [8], in experiment [10], in experiment [11] and in experiment [13] was inactive. The call in experiment [14], in experiment [15] and in experiment [17] was inactive.
As for `Nc1nc(-c2ccc([N+](=O)[O-])cc2)cs1`, the Potency entry in experiment [1], in [2], in experiment [3], in [4], in experiment [9] and in experiment [12] was “inactive” in each case. Further, the Potency entry in experiment [16], in experiment [18], in [19] and in experiment [20] was “inactive” in each case. The compound was classed as inactive in experiment [5], in [7], in [10], in [11], in experiment [13] and in experiment [14]. Also, the outcome in experiment [15] and in [17] was inactive. Further, the Potency in experiment [6] is 3100 nM (active).
